# Measurements published in doi:10.1101/2024.03.05.583629.
# Molecular target: pT7_6His-AlfaTag-HOXD13 (human, UniProt P35453 263-343)
# Experiment: PADIT-seq
# Conditions: dsDNA, one strand shown
# pT7_6His-AlfaTag-HOXD13, sequence (P35453 263-343): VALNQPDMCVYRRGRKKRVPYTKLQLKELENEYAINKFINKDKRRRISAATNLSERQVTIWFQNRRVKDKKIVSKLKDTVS
row,Sequence,binding signal
1,CTCGAGGATATCAAGATCTGGCCTCGGCCTTTTACTGGGAACCTCTAGCTAGCCGACTCACTATAGGGATAATCGCCCTGAGCAAAGACC,2.53 ± 0.0719 log2FC
2,CTCGAGGATATCAAGATCTGGCCTCGGCGTTTTACTTGGAACCTCTAGCTAGCCGACTCACTATAGGGATAATCGCCCTGAGCAAAGACC,1.25 ± 0.0875 log2FC
3,CTCGAGGATATCAAGATCTGGCCTCGGCAACTGGGCGGGAACCTCTAGCTAGCCGACTCACTATAGGGATAATCGCCCTGAGCAAAGACC,-0.923 ± 0.12 log2FC
4,CTCGAGGATATCAAGATCTGGCCTCGGCATTTTACACGGAACCTCTAGCTAGCCGACTCACTATAGGGATAATCGCCCTGAGCAAAGACC,2.19 ± 0.0742 log2FC
5,CTCGAGGATATCAAGATCTGGCCTCGGCGCGTGGCCGGGAACCTCTAGCTAGCCGACTCACTATAGGGATAATCGCCCTGAGCAAAGACC,-1.04 ± 0.14 log2FC
6,CTCGAGGATATCAAGATCTGGCCTCGGCCTGTTAAAAGGAACCTCTAGCTAGCCGACTCACTATAGGGATAATCGCCCTGAGCAAAGACC,2.25 ± 0.0806 log2FC
7,CTCGAGGATATCAAGATCTGGCCTCGGCACGGTAAAAGGAACCTCTAGCTAGCCGACTCACTATAGGGATAATCGCCCTGAGCAAAGACC,0.528 ± 0.077 log2FC
8,CTCGAGGATATCAAGATCTGGCCTCGGCGTTTTATGGGGAACCTCTAGCTAGCCGACTCACTATAGGGATAATCGCCCTGAGCAAAGACC,3.21 ± 0.0773 log2FC
9,CTCGAGGATATCAAGATCTGGCCTCGGCGCGCGCGCGGGAACCTCTAGCTAGCCGACTCACTATAGGGATAATCGCCCTGAGCAAAGACC,-1.01 ± 0.148 log2FC
10,CTCGAGGATATCAAGATCTGGCCTCGGCGAAGTAAAAGGAACCTCTAGCTAGCCGACTCACTATAGGGATAATCGCCCTGAGCAAAGACC,0.136 ± 0.0787 log2FC
11,CTCGAGGATATCAAGATCTGGCCTCGGCATTTTACCCGGAACCTCTAGCTAGCCGACTCACTATAGGGATAATCGCCCTGAGCAAAGACC,-0.0737 ± 0.0918 log2FC
12,CTCGAGGATATCAAGATCTGGCCTCGGCAATTTAAAAGGAACCTCTAGCTAGCCGACTCACTATAGGGATAATCGCCCTGAGCAAAGACC,2.32 ± 0.0729 log2FC
13,CTCGAGGATATCAAGATCTGGCCTCGGCTTTTTAAGAGGAACCTCTAGCTAGCCGACTCACTATAGGGATAATCGCCCTGAGCAAAGACC,2.84 ± 0.0822 log2FC
14,CTCGAGGATATCAAGATCTGGCCTCGGCTTCTTAAAAGGAACCTCTAGCTAGCCGACTCACTATAGGGATAATCGCCCTGAGCAAAGACC,0.549 ± 0.0953 log2FC
15,CTCGAGGATATCAAGATCTGGCCTCGGCGTTTTAGAAGGAACCTCTAGCTAGCCGACTCACTATAGGGATAATCGCCCTGAGCAAAGACC,0.37 ± 0.103 log2FC
16,CTCGAGGATATCAAGATCTGGCCTCGGCCCCATAAAAGGAACCTCTAGCTAGCCGACTCACTATAGGGATAATCGCCCTGAGCAAAGACC,2.77 ± 0.0828 log2FC
17,CTCGAGGATATCAAGATCTGGCCTCGGCCGCCCATAGGGAACCTCTAGCTAGCCGACTCACTATAGGGATAATCGCCCTGAGCAAAGACC,-0.685 ± 0.116 log2FC
18,CTCGAGGATATCAAGATCTGGCCTCGGCACAATAAAAGGAACCTCTAGCTAGCCGACTCACTATAGGGATAATCGCCCTGAGCAAAGACC,2.72 ± 0.0742 log2FC
19,CTCGAGGATATCAAGATCTGGCCTCGGCGGGCCACGCGGAACCTCTAGCTAGCCGACTCACTATAGGGATAATCGCCCTGAGCAAAGACC,-1.1 ± 0.106 log2FC

row,Sequence,binding signal
1,CTCGAGGATATCAAGATCTGGCCTCGGCTTTTTATAAGGAACCTCTAGCTAGCCGACTCACTATAGGGATAATCGCCCTGAGCAAAGACC,3.23 ± 0.0851 log2FC
2,CTCGAGGATATCAAGATCTGGCCTCGGCAGACTAAAAGGAACCTCTAGCTAGCCGACTCACTATAGGGATAATCGCCCTGAGCAAAGACC,-0.679 ± 0.104 log2FC
3,CTCGAGGATATCAAGATCTGGCCTCGGCGTTTTACCCGGAACCTCTAGCTAGCCGACTCACTATAGGGATAATCGCCCTGAGCAAAGACC,-0.0427 ± 0.101 log2FC
4,CTCGAGGATATCAAGATCTGGCCTCGGCCGCATACGCGGAACCTCTAGCTAGCCGACTCACTATAGGGATAATCGCCCTGAGCAAAGACC,-1.09 ± 0.122 log2FC
5,CTCGAGGATATCAAGATCTGGCCTCGGCGTTTTACAAGGAACCTCTAGCTAGCCGACTCACTATAGGGATAATCGCCCTGAGCAAAGACC,3.54 ± 0.0799 log2FC
6,CTCGAGGATATCAAGATCTGGCCTCGGCCGCCCAGAAGGAACCTCTAGCTAGCCGACTCACTATAGGGATAATCGCCCTGAGCAAAGACC,-1.09 ± 0.133 log2FC
7,CTCGAGGATATCAAGATCTGGCCTCGGCTTTTTATACGGAACCTCTAGCTAGCCGACTCACTATAGGGATAATCGCCCTGAGCAAAGACC,2.44 ± 0.0818 log2FC
8,CTCGAGGATATCAAGATCTGGCCTCGGCATTTTAGTGGGAACCTCTAGCTAGCCGACTCACTATAGGGATAATCGCCCTGAGCAAAGACC,1.61 ± 0.0939 log2FC
9,CTCGAGGATATCAAGATCTGGCCTCGGCAATGTAAAAGGAACCTCTAGCTAGCCGACTCACTATAGGGATAATCGCCCTGAGCAAAGACC,0.947 ± 0.0815 log2FC
10,CTCGAGGATATCAAGATCTGGCCTCGGCGGCTTAAAAGGAACCTCTAGCTAGCCGACTCACTATAGGGATAATCGCCCTGAGCAAAGACC,-0.00793 ± 0.0839 log2FC
11,CTCGAGGATATCAAGATCTGGCCTCGGCGTTTTAAAAGGAACCTCTAGCTAGCCGACTCACTATAGGGATAATCGCCCTGAGCAAAGACC,2.44 ± 0.0598 log2FC
12,CTCGAGGATATCAAGATCTGGCCTCGGCTTACTAAAAGGAACCTCTAGCTAGCCGACTCACTATAGGGATAATCGCCCTGAGCAAAGACC,0.214 ± 0.111 log2FC
13,CTCGAGGATATCAAGATCTGGCCTCGGCTTTTTAGGAGGAACCTCTAGCTAGCCGACTCACTATAGGGATAATCGCCCTGAGCAAAGACC,1.41 ± 0.0944 log2FC
14,CTCGAGGATATCAAGATCTGGCCTCGGCGCGTGGAAGGGAACCTCTAGCTAGCCGACTCACTATAGGGATAATCGCCCTGAGCAAAGACC,-0.832 ± 0.125 log2FC
15,CTCGAGGATATCAAGATCTGGCCTCGGCTACCTAAAAGGAACCTCTAGCTAGCCGACTCACTATAGGGATAATCGCCCTGAGCAAAGACC,-0.459 ± 0.127 log2FC
16,CTCGAGGATATCAAGATCTGGCCTCGGCTGCCTAAAAGGAACCTCTAGCTAGCCGACTCACTATAGGGATAATCGCCCTGAGCAAAGACC,-0.51 ± 0.109 log2FC
17,CTCGAGGATATCAAGATCTGGCCTCGGCCTTTTATTGGGAACCTCTAGCTAGCCGACTCACTATAGGGATAATCGCCCTGAGCAAAGACC,3.44 ± 0.0778 log2FC
18,CTCGAGGATATCAAGATCTGGCCTCGGCGCGCTCGCGGGAACCTCTAGCTAGCCGACTCACTATAGGGATAATCGCCCTGAGCAAAGACC,-1.06 ± 0.163 log2FC
19,CTCGAGGATATCAAGATCTGGCCTCGGCGTTTTAAGCGGAACCTCTAGCTAGCCGACTCACTATAGGGATAATCGCCCTGAGCAAAGACC,0.144 ± 0.109 log2FC
